# In ChEMBL document CHEMBL4513216, “Probing the Open Global Health Chemical Diversity Library for Multistage-Active Starting Points for Next-Generation Antimalarials” (ACS Infect Dis, 2020):
# In all, about 69,000 compounds went through this assay and about 8,600 (12%) showed an effect of 50% or more. For the sample, strong results were picked, then their nearest neighbours and some compounds at random.
# Test system: Plasmodium berghei
# Assay: Screen against P. berghei liver stage (PbLuc), transformed with Luciferase, at 10uM
# Format: functional, HepG2
# Settings: tested at 10 uM
row,Structure (SMILES),INHIBITION [%]
1,Cn1ccnc1CC1CCCN(C(=O)NCCOc2cccnc2)C1 (centres undefined),44.5
2,COc1cccc(OCCc2cncc(C(N)=O)c2)c1,15.9
3,CNC(=O)[C@H]1C[C@H]2OCC[C@H]2N(CC2CC2)C1,10.5
4,CNS(=O)(=O)CC(=O)N(C1CC1)C1Cc2ccccc2C1,32
5,N#CCCN1CC(O)CN(C(=O)c2cccc(C(F)(F)F)c2)CC1=O (centres undefined),57
6,CCc1cnc2c(c1Nc1cccc(OC)c1)c(=O)n(C)c(=O)n2C,-31
7,Cc1ccc2c(n1)N(CCN(C)C)CCN(C(=O)c1ccsc1)C2,40.4
8,CN(C)CC1(O)CCCN(c2ccnc3c(C(F)(F)F)cccc23)C1 (centres undefined),7.24
9,CC(CO)CN(Cc1ccccc1)Cc1c[nH]cn1 (centres undefined),9.55
10,COc1cc(F)c(-n2cnc(CCNC(C)=O)c2)cc1F,4.1
11,Cc1nn(C)cc1CN1CCCCCC1c1ccc(Cl)cc1 (centres undefined),13.6
12,CC(C)CN1C[C@@H](C(=O)O)C[C@@H](C(=O)NCc2ccncc2)C1,2.79
13,Cc1cn2c(=O)c(-c3ccnc(N[C@@H]4CCOC4)n3)cnc2s1,17.4
14,Cc1cc(C(F)(F)F)nn1CC(C)C(=O)NC(C)C (centres undefined),42.4
15,Cc1cnn(CC2CCCN2C(=O)CCc2c(C)nc(C)[nH]c2=O)c1 (centres undefined),-37.7
16,CC1(C(=O)N2CCOCC2)CN(Cc2ccccc2F)CCO1 (centres undefined),25.6
17,N#Cc1cc(Br)ccc1NC1CCN(CC(N)=O)CC1,45.4
18,COC1CCC[C@@H]2CN(Cc3csc(C)n3)C[C@H]12 (some centres undefined),40.3
19,CSCCNC(=O)C1CCC(=O)N(C2CCCC2)C1 (centres undefined),17.9
20,Cc1ccc(-c2ncc(C(=O)NS(C)(=O)=O)s2)c(C)c1,-2.53
21,CC(=O)N1CCC2(CC1)CC(NS(C)(=O)=O)c1ccccc1O2 (centres undefined),25.9
22,COc1ccc(CN2CCO[C@H]3CN(C(=O)C4CC4)CC[C@H]3C2=O)cc1,-47

row,Structure (SMILES),INHIBITION [%]
1,Cc1cc(CNC(=O)NC(C)c2ccc(N3CCOCC3)cc2)no1 (centres undefined),35.1
2,CCN1C(=O)[C@H]2CN(CC(C)C)C[C@H]2C12CCN(S(C)(=O)=O)CC2,20.1
3,COc1cc(OC)c(C2SCC(=O)Nc3n[nH]cc32)cc1OC (centres undefined),26.8
4,CCCOCC(=O)N1CCc2nc(NC)nc(C(=O)N3CCCC3)c2C1,-5.08
5,Cc1ncsc1CCN(C)C(=O)CN1CC2(CCNCC2)OC1=O,-5.52
6,N#Cc1cccc(N2CCC(CO)(CCOc3ccccc3)CC2)n1,17.4
7,O=C(N1CCC(Oc2ccncc2)C1)C1(c2ccc(F)cc2)CC1 (centres undefined),52
8,COc1nn(C)c2c1CCCN(C(=O)COc1ccccc1)C2,-15.7
9,Cc1nsc(N2CCN(C(=O)Nc3ccc4[nH]ccc4c3)CC2)n1,25.5
10,CCC(C)NC(=O)Cn1c(Nc2cc(C)cc(C)c2)nc(C)cc1=O (centres undefined),55.4
11,CC(CNC(=O)c1cnc[nH]1)Oc1ccc(Cl)cc1 (centres undefined),20.9
12,NC(=O)c1ccc(C(=O)N2CCCCC2Cn2cccn2)s1 (centres undefined),53.9
13,CN(Cc1ccon1)C1CCN(c2cccc(-c3cscn3)c2)CC1,30.9
14,COCC1CN(C(=O)CNC(C)=O)Cc2ncnn2C1 (centres undefined),6.8
15,Cc1nn(C)c(C)c1C1CCCN1C(=O)CCc1ccco1 (centres undefined),-37.7
16,CC(C)c1ccc(S(=O)(=O)NC2(CC(N)=O)CCC2)cc1,37.7
17,CCSCc1nc(O)c2nnn(C3CCN(Cc4ccoc4)CC3)c2n1,18.39
18,COC(C(=O)N1CCN(Cc2noc(C)n2)CC1)c1ccccc1 (centres undefined),53.8
19,O=C(NCC(=O)N1CCN(c2ccccc2)CC1)c1sccc1C1CC1,92
20,CCOc1ccc(NC(C)c2nnnn2-c2ccccc2)cc1CO (centres undefined),20.9
21,Cn1cccc1C(=O)N1CCC2(CCCN2S(C)(=O)=O)CC1,28.2
22,Cc1cc(C(=O)N2CCc3nnc(N)cc3C2)c(C)n1C1CC1,-15.8

row,Structure (SMILES),INHIBITION [%]
1,O=C(Cn1cc(I)cn1)Nc1cccnc1,4.74
2,Cc1ncnc2c1CCN(C(=O)N(C)C)CC2,80.1
3,CCOc1ccc(N2CCCN=C2NC(=O)c2ccc(OC)cc2)cc1,-8.07
4,CC(=O)c1cc(C(=O)N2Cc3ccccc3OC3(CCOCC3)C2)cs1,-26.2
5,COc1c(C2CCCN2Cc2nc(C)c(C)o2)c(C)nn1C (centres undefined),11.2
6,Cc1cc(NC(=O)N2CCN(C)CC2C)n(C)n1 (centres undefined),40.5
7,CSc1ccccc1C(=O)N1CCOC(CCN(C)C)C1 (centres undefined),12.1
8,CN1CCCC1c1nnc2n1CCN(S(=O)(=O)c1ccccc1Cl)CC2 (centres undefined),-12.252
9,Cc1nc(C)n(C2CCCN(C(=O)Cc3csc(C(C)C)n3)C2)n1 (centres undefined),26.4
10,Cc1nc(C2CCCN2C(=O)c2csc3c2CCCC3)no1 (centres undefined),15.3
11,N#Cc1ccsc1NC(=O)CN1CCn2c(nnc2C2CC2)C1,23.4
12,O=C(Cc1cccc(O)c1)N1CCCC(O)(CN2CCOCC2)CC1 (centres undefined),6.26
13,CN(c1ccc(CNC(=O)c2ccc(O)nc2)cc1)C1CCCCC1,67.8
14,CCCc1nc(CNC2(c3nccs3)CCCC2)cs1,-15.4
15,COC(=O)C(CNC(=O)Nc1nncs1)Cc1ccc(F)cc1 (centres undefined),37.6
16,CCN(CC)C(=O)Cn1cc(C(=O)NCCc2nc(C)c(C)s2)nn1,39
17,COCCCNC(=O)c1cn(C(C)C)cc2c(=O)[nH]nc1-2,14.9
18,Cc1ccc2nc(CN3CCN(C4CCCC4)C(=O)C3)cc(O)c2c1,-0.529
19,CN(C)C(=O)C1CN(Cc2cscn2)CCN(S(C)(=O)=O)C1 (centres undefined),37
20,O=C(NCCN1CCOCC1)C(OC1CCCC1)c1ccccc1 (centres undefined),69.5
21,Cc1nc(CCNC(=O)C2CC(=O)N(C(C)C)C2)sc1C (centres undefined),22.3
22,O=C(Nc1ccc(F)cc1)C1CSCN1 (centres undefined),3.38

row,Structure (SMILES),INHIBITION [%]
1,Cc1cccc(C(=O)N2Cc3ccccc3C3(CCN(C)CC3)C2)n1,36.9
2,O=C1CCCN1Cc1ncn2c1CN(C(=O)NC1CCCC1)CCC2,-56.2
3,CCCS(=O)(=O)N1C[C@@H]2CN(Cc3ccco3)CCO[C@@H]2C1,-32.6
4,Cc1c(C(=O)NCC(C)(C)S(C)(=O)=O)cccc1-c1ccccn1,-53.2
5,CC(C)N(C(=O)CN(C)C1CCc2ccccc21)C(C)C (centres undefined),-30.96
6,c1cc2n(n1)CC(CNCc1ccc(OC3CCCC3)nc1)CN2 (centres undefined),41.5
7,Fc1ccc(CNCCn2cccn2)c(Cl)c1,64.1
8,O=S(=O)(c1ccc(Cl)cc1)N1CCc2nc(C3CCNCC3)ncc2C1,9.93
9,c1coc(CN2CCC3(CC2)COC(COCC2CCOCC2)C3)c1 (centres undefined),6.27
10,Cc1cc(C)nc(N2CCC(c3c(C(N)=O)sc4ccccc34)C2)n1 (centres undefined),-14.2
11,COCCN1CCO[C@@H]2CN(Cc3ccc(C)s3)C[C@@H]2C1,24.6
12,CC(C)COc1cncc(NCC(O)c2ccco2)n1 (centres undefined),20.8
13,NC(=O)c1ccc(N2CCN(Cc3c(Cl)cncc3Cl)CC2)nc1,30.7
14,CNC(=O)c1cnc(/C=C/c2cc(OC)c(OC)c(OC)c2)s1,53.5
15,CCCN1CCc2nc(N3CCOCC3)nc(NC(C)C)c2C1,69.3
16,Cc1nc(N2CCCC2)nc2c1CCN(C(=O)NC1CCCC1)CC2,-6.23
17,O=C(NC(c1ccc(Cl)cc1)C(F)(F)F)c1nc(=O)[nH][nH]1 (centres undefined),66.8
18,O=C(O)c1cc2c(nc1-c1cncnc1)CCN(C1CCOC1)CC2 (centres undefined),37.8
19,CNC(=O)CN1CCC(NC(=O)Cc2ccc3c(c2)OCCO3)CC1,-53.2
20,CC(C)N(C)Cc1cnc2n1CCN(C(=O)Cc1ccsc1)C2,-13
21,CNC(=O)c1cc2c(nc1N(C)C)CCN(c1ncccn1)CC2,63.8
22,CCS(=O)(=O)CC(=O)NC1CCc2nccn2C1 (centres undefined),36.3

row,Structure (SMILES),INHIBITION [%]
1,CCc1cccc(CC)c1NC(=O)c1ccccc1N(C)S(C)(=O)=O,26.9
2,CCN(CC)CCCNC(=O)Nc1c(C)cccc1C(C)C,7.3
3,Cc1cnn(CC(C)NCc2ccc(OCc3cccnc3)cc2)c1 (centres undefined),58.5
4,O=C(c1cc(-c2cccs2)nc2ccccc12)N1CCN(CCO)CC1,68.4
5,COCCNC(=O)[C@H]1CN(Cc2cccs2)C[C@H]2OCC[C@@H]12,43.9
6,Cc1cn2nc(N3CCn4c(nnc4C(C)C)C3)sc2n1,7.81
7,O=C1CC2(CCN(C(=O)c3cccc(Cl)c3)CC2)CN1,55.7
8,Cc1ccc(-c2ncc(C(=O)N3CCCN4CCC[C@H]4C3)c(O)n2)cc1,15.2
9,CC(C)c1nc(CN2CCCN(Cc3nnc(C4CC4)o3)CC2)no1,-33.5
10,CCC(=O)N1CCC(Cc2cnc(Nc3cnccn3)cn2)CC1,16.5
11,Cc1ccc(CN2CCOCS2(=O)=O)cc1F,38
12,CN(C)c1cc(C(=O)N2CCCCC2Cn2cccn2)ccn1 (centres undefined),17.5
13,Cc1ccccc1CNC(=O)C1CCN(Cc2nccn2C)CC1,-17
14,c1ccc(CN2CC[C@@H]3O[C@@H](COCC4CCOCC4)CC[C@@H]32)nc1,22.7
15,CC1CCCN(CCCNC(=O)c2ccc(N(C)S(C)(=O)=O)cc2Cl)C1 (centres undefined),53.7
16,CC/C(C)=C/CCN1CCN(C)C2(CCNC(=O)CC2)C1 (centres undefined),35.9
17,CC(=O)N1CCN(c2ccnc3c(F)cc(Br)cc23)CC1,40.6
18,O=C(Cc1ccccc1F)NCC1CCN(CCN2CCOCC2)C1 (centres undefined),64.7
19,CN1CCCCC12Cc1ccccc1CN(C(=O)C1CCCC1)C2 (centres undefined),8.49
20,CCc1nnsc1-c1nc(C(C)C)nn1-c1ccc2c(c1)OCO2,12.4
21,Cc1cc(Br)cnc1NCCN1CCC(N(C)C)CC1,64
